For 22 molecules, Potency results are on record in PubChem BioAssay (Tox21).

The structures appear in SMILES notation. Inconclusive results are not listed. The source made the active and inactive calls. Unless noted, calls follow the shape of the dose curve; as a rule, active = well fitted curve in the direction sought with a large enough effect in the repeat runs; inconclusive = weak or mixed curves; inactive = no such curve, though single readings can be large; an effect the other way counts as inactive or inconclusive. Starred links: 1 amine or outer side, 2 acyl side, 3 side chain; linkers in the order of their positions; H or OH if unused. Positions of bridges follow the written chain, without caps; N, C: chain ends. Non-standard residues stand in square brackets, D forms with d. Residues, ends and D or L forms follow the SMILES beside them. *: point of attachment. X5 = NC1=N[C@@H]([C@H](N[*:1])C(=O)[*:2])C[C@H](O)N1; ΔAla(Z-3-ureido) = NC(=O)N/C=C(\N)C(=O)O; β3hOrn = NCCC[C@H](N)CC(=O)*; Dap = NC[C@H](N)C(=O)O

Experiment [1] can be described thus: qHTS assay to identify small molecule antagonists of the glucocorticoid receptor (GR) signaling pathway - cell viability counter screen (AID 720693). Also: nearly all actives have a fitted effect of over 55% in size.
A short description of experiment [2]: qHTS assay for identifying genotoxic compounds that show differential cytotoxicity against isogenic chicken DT40 cell lines with known DNA damage response pathways - wild type cell line (AID 743012). Also: nearly all actives have a fitted effect of over 60% in size. Also: potency is read from the fitted curve at half-maximal effect. A digest of the protocol: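 300 wt DT40 cells/well; cpd (DMSO) pintool-transferred after ~0.5 h at 37 C/5% CO2; 40 h incubation; CellTiter-Glo added, 30 min RT; luminescence read.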

Experiment [3] can be described thus: qHTS assay for identifying genotoxic compounds that show differential cytotoxicity against isogenic chicken DT40 cell lines with known DNA damage response pathways - Rev3 mutant cell line (AID 743014). Also: nearly all actives have a fitted effect of over 55% in size. Also: potency is read from the fitted curve at half-maximal effect. In general terms: qHTS replaces the single test concentration by a dilution series.
Experiment [4] is described as follows: qHTS assay for identifying genotoxic compounds that show differential cytotoxicity against isogenic chicken DT40 cell lines with known DNA damage response pathways - Rad54/Ku70 mutant cell line (AID 743015). Also: nearly all actives have a fitted effect of over 60% in size. Also: potency is read from the fitted curve at half-maximal effect.
Experiment [5] can be described thus: qHTS assay to identify small molecule antagonists of the androgen receptor (AR) signaling pathway - cell viability counter screen (AID 743033; also: nearly all actives have a fitted effect of over 45% in size).
The nature of experiment [6]: qHTS assay to identify small molecule antagonists of the androgen receptor (AR) signaling pathway using the MDA cell line - cell viability counter screen (AID 743041; also: nearly all actives have a fitted effect of over 45% in size). A digest of the protocol:
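Using the breast carcinoma line MDA-kb2 AR-luc, test chemicals were co-incubated with R1881 for 16 h; CellTiter-Fluor reagent, added at 15.5 h, provided a fluorescence measure of live cells.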

For experiment [7], the target named is Androgen receptor (Homo sapiens) (UniProt P10275). The experiment can be described thus: qHTS assay to identify small molecule agonists of the androgen receptor (AR) signaling pathway using the MDA cell line (AID 743040; also: nearly all actives have a fitted effect of over 20% in size). Summed up: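 Stable MMTV-luciferase reporter in MDA-kb2 cells; note the promoter carries GR as well as AR response elements. 16 h compound treatment, 37C, 0% CO2; ONE-Glo luminescence endpoint.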

The target is the same in experiment [8]. As to the kind of experiment: qHTS assay to identify small molecule antagonists of the androgen receptor (AR) signaling pathway using the MDA cell line (AID 743042; also: nearly all actives have a fitted effect of over 55% in size). Summed up:
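Antagonist mode: compounds plus R1881 agonist added to MDA-kb2 AR-luc cells, incubated 16 h at 37C. Luciferase reporter luminescence quantified, with multiplexed CellTiter-Fluor readout for cell viability.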

The target is the same in experiment [9]. The experiment can be described thus: qHTS assay to identify small molecule agonists of the androgen receptor (AR) signaling pathway (AID 743036; active = well fitted activation curve with a large enough effect in the signal ratio in the repeat runs, with a control signal flat, not every such curve was filed as active; the % refers to the signal ratio). A digest of the protocol:
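Quantitative HTS of the Tox21 10K library in HEK293 cells bearing a stably integrated UAS-controlled beta-lactamase reporter. Compound exposure lasted 16 h at 37C. Reporter activity was detected by FRET substrate fluorescence after 2 h at room temperature.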

Androgen receptor (Homo sapiens), sequence (P10275 whole entry, looked up): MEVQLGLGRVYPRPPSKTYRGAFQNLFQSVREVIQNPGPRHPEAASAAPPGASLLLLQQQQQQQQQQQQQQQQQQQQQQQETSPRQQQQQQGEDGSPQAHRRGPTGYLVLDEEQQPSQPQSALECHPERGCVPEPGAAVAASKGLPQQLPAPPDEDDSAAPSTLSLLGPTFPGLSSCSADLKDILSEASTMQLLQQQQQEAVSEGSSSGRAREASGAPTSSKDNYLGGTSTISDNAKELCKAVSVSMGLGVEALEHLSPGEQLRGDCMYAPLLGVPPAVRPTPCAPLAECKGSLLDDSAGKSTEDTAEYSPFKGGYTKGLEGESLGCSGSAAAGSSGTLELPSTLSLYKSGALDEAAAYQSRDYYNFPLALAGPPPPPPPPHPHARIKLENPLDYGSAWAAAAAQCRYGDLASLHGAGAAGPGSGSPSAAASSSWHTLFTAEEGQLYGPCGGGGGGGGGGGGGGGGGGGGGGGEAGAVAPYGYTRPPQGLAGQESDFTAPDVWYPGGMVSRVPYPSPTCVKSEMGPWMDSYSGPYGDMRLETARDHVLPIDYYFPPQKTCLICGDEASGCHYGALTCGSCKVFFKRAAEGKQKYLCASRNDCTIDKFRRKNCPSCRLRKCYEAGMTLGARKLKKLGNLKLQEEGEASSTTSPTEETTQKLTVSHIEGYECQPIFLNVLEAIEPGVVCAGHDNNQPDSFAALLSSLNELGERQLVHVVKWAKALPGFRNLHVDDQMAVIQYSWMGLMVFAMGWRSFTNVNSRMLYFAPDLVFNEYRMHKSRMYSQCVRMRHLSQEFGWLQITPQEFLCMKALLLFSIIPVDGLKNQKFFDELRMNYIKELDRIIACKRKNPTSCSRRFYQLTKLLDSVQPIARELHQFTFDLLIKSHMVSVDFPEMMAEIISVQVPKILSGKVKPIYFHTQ

Consider `NCCC[C@H](N)CC(=O)N[C@H]1CNC(=O)[C@H]([C@H]2C[C@H](O)NC(N)=N2)NC(=O)/C(=C/NC(N)=O)NC(=O)[C@H](CO)NC(=O)[C@H](CO)NC1=O` (β3hOrn-[Dap]SS[ΔAla(Z-3-ureido)][X5]; lactam 1-C), for which the Potency result in [1], in [2], in experiment [3], in experiment [4], in [5] and in experiment [6] was “inactive” throughout.
As to `Oc1cc(O)cc(O)c1`, the Potency entry in [1], in experiment [2], in [3], in experiment [4], in experiment [5] and in experiment [7] was “inactive” in each case. The Potency entry in experiment [6] and in [8] was “inactive” in each case.
`CC1=C[C@H](O)CC(C)(C)[C@H]1/C=C/C(C)=C/C=C/C(C)=C/C=C/C=C(C)/C=C/C=C(C)/C=C/C1=C(C)C[C@@H](O)CC1(C)C`: the Potency result in [1], in [5], in [9], in experiment [7] and in experiment [6] was “inactive” throughout. For the same molecule, the Potency in experiment [2] is 11.9 µM (active); in experiment [3] it was 18.8 µM (active); in experiment [4], 21.1 µM (active).
Take `Clc1ccc(COC(Cn2ccnc2)c2ccc(Cl)cc2Cl)c(Cl)c1` (stereo unspecified): the Potency entry in experiment [1], in [5], in experiment [7], in experiment [6] and in experiment [8] was “inactive” throughout. The Potency was 10.1 µM (active) in experiment [2], 11.4 µM (active) in experiment [3] and 10.1 µM (active) in experiment [4].
Turning to `O.O=C([O-])CC([S-])C(=O)[O-].[Au+].[Na+].[Na+]` (stereo unspecified), the Potency entry in [1], in [2], in [3], in experiment [4], in [5] and in experiment [6] was “inactive” throughout.
For `Cc1cccc(C)c1Nc1ncccc1C(=O)O`, the Potency entry in [1], in [2], in [3], in experiment [4], in [5] and in experiment [7] was “inactive” each time. For the same molecule, the Potency entry in [6] and in experiment [8] was “inactive” throughout.
In the case of `Cc1ccccc1OCC(O)CNCCOc1ccc(C(N)=O)cc1` (stereo unspecified), the Potency result in [1], in experiment [2], in [3], in [4], in [5] and in experiment [6] was “inactive” in each case.
With `C[C@@H]1C/C=C/C=C/C=C/C=C/[C@H](O[C@@H]2O[C@H](C)[C@@H](O)[C@H](N)[C@@H]2O)C[C@@H]2O[C@](O)(C[C@@H](O)C[C@H]3O[C@@H]3/C=C/C(=O)O1)C[C@H](O)[C@H]2C(=O)O`, the Potency result in experiment [1], in experiment [2], in experiment [3], in [4], in [5] and in experiment [6] was “inactive” each time.
Take `Cc1cccc(Nc2ncccc2C(=O)O)c1C`: the Potency result in experiment [1], in experiment [2], in [3], in [4], in [5] and in experiment [6] was “inactive” each time.
With `O=[n+]1ccn([O-])c2ccccc21`, the Potency result in experiment [1], in experiment [2], in experiment [3], in experiment [4], in experiment [5] and in [6] was “inactive” each time.
`CC(C)CCCC(C)NC(C)C` (stereo unspecified): the Potency entry in experiment [1], in experiment [2], in [3], in experiment [4], in experiment [5] and in [9] was “inactive” throughout. Moreover, the Potency entry in [7], in experiment [6] and in experiment [8] was “inactive” throughout.
For the molecule `CC(C)(C)NCC(O)c1ccc(O)c(CO)n1` (stereo unspecified), the Potency entry in experiment [1], in experiment [2], in experiment [3], in experiment [4], in experiment [5] and in experiment [6] was “inactive” throughout.
For `CC(C)(C)c1ccc(CN2CCN(C(c3ccccc3)c3ccc(Cl)cc3)CC2)cc1` (stereo unspecified), the Potency entry in [1], in experiment [5], in [9], in [7], in [6] and in experiment [8] was “inactive” throughout. Besides, the Potency in experiment [2] was 5.31 µM (active); in [3] it was 4.22 µM (active); in experiment [4], 8.41 µM (active).
For the molecule `CC(=O)N[C@@H]1C(O[C@H]2O[C@H](C(=O)O)C(O)[C@H](O)[C@H]2O)[C@H](O)[C@@H](CO)O[C@H]1O[C@@H]1C(C(=O)O)O[C@@H](O[C@H]2[C@H](O)[C@@H](CO)OC(O)[C@@H]2NC(C)=O)[C@H](O)[C@H]1O` (stereo partly specified), the Potency result in experiment [1], in experiment [2], in experiment [3], in [4], in [5] and in experiment [6] was “inactive” each time.
For the molecule `Cc1c(Cl)cccc1Nc1ncccc1C(=O)O`, the Potency entry in experiment [1], in experiment [2], in experiment [3], in [4], in experiment [5] and in [6] was “inactive” each time.
Consider `CCCN(CC)C(CC)C(=O)Nc1c(C)cccc1C` (stereo unspecified), for which the Potency entry in experiment [1], in [2], in experiment [3], in experiment [4], in [5] and in experiment [6] was “inactive” each time.
Take `OC1OC[C@@H](O)[C@H](O)[C@@H]1O` (stereo partly specified): the Potency result in [1], in [2], in experiment [3], in experiment [4], in experiment [5] and in experiment [6] was “inactive” throughout.
As to `CS(=O)(=O)NC(=O)CCC/C=C\C[C@H]1C(=O)C[C@@H](O)[C@@H]1/C=C/[C@H](O)COc1ccccc1`, the Potency entry in [1], in experiment [2], in experiment [3], in [4], in experiment [5] and in experiment [6] was “inactive” throughout.
With `CCC(C)(C)OC(=O)N[C@@H](Cc1c[nH]c2ccccc12)C(=O)N[C@@H](CCSC)C(=O)N[C@@H](CC(=O)O)C(=O)N[C@@H](Cc1ccccc1)C(N)=O`, the Potency result in experiment [1], in [2], in experiment [3], in experiment [4], in [5] and in experiment [6] was “inactive” in each case.
With `COC(=O)C1=C(C#N)NC(C)=C(C(=O)OC(C)C)C1c1cccc([N+](=O)[O-])c1` (stereo unspecified), the Potency entry in experiment [1], in [5] and in [6] was “inactive” throughout. For the same molecule, the Potency in experiment [2] is 13.3 µM (active); in [3], 23.7 µM (active); in experiment [4], 18.8 µM (active).
Turning to `CC(=O)OC[C@H]1O[C@@H](O[C@H]2[C@H](O)[C@@H](OC(=O)c3ccccc3C(=O)O)[C@H](O)O[C@@H]2COC(C)=O)[C@H](O)[C@@H](OC(=O)c2ccccc2C(=O)O)[C@@H]1O`, the Potency result in experiment [1], in experiment [2], in experiment [3], in [4], in [5] and in experiment [6] was “inactive” in each case.
Turning to `CO[C@H]1[C@@H](O)[C@H](N)[C@@H](O[C@H]2O[C@H]([C@H](C)N)CC[C@H]2N)[C@H](O)[C@@H]1N(C)C(=O)CN`, the Potency entry in [1], in experiment [2], in experiment [3], in [4], in experiment [5] and in experiment [6] was “inactive” in each case.
